# This is part of a sample that, as a whole, favours compounds with a hit. Of some 83,000 tested, about 20% had one in any assay.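 The test compound was applied at a single concentration to cells in 96-well plates for 48 hours, and percent growth was recorded.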 The source made the active and inactive calls. How the source made its calls: active means growth percent below 10; inactive means the rest.
# Test system: HL-60(TB) leukemia
# Experiment: NCI-60 one-dose screen, 48 h (100 = growth as untreated, 0 = no growth, -100 = all killed)
# Details: 10 µM unless noted
row,Compound,growth
1,CC1=NN(c2ccccc2)C(=O)C1C(=O)c1ccccc1 (stereo not drawn),68.5% (inactive)
2,Cc1ccc(S(=O)(=O)n2cc(CNc3ccc(N4CCOCC4=O)cc3)c3ccccc32)cc1,66.7% (inactive)
3,COc1ccc(C2=NN(/C=C3\SC(=O)NC3=Nc3ccc(F)cc3)C(c3ccc(F)cc3)C2)cc1 (stereo not drawn),98.1% (inactive)

# Reference: PubChem BioAssay (NCI)
